High-throughput results deposited in PubChem BioAssay by Sanford-Burnham Center for Chemical Genomics.
CYP2C9 inh: blocks human cytochrome P450 2C9; CYP2C9 Supersomes, luciferin-H conversion, luminescence; inhibition, % at 5 µM; hit rate 20% among 96,000;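 active = blocking of liver enzyme CYP2C9 beyond about 50% at 5 µM, limit read from the data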
CD11b adhes enh: CD11b/CD18-fibrinogen binding enhancement. hit rate 0.07% among 93,000. P05107+P11215. activation, % at 10 µM. K562 CD11b/CD18 adhesion to fibrinogen, ATPlite luminescence;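 active = 10 µM primary screen giving 50% or more activity, confirmed by 40% or more on retest at that dose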
Target sequence (P05107 whole entry, looked up, other chains not shown): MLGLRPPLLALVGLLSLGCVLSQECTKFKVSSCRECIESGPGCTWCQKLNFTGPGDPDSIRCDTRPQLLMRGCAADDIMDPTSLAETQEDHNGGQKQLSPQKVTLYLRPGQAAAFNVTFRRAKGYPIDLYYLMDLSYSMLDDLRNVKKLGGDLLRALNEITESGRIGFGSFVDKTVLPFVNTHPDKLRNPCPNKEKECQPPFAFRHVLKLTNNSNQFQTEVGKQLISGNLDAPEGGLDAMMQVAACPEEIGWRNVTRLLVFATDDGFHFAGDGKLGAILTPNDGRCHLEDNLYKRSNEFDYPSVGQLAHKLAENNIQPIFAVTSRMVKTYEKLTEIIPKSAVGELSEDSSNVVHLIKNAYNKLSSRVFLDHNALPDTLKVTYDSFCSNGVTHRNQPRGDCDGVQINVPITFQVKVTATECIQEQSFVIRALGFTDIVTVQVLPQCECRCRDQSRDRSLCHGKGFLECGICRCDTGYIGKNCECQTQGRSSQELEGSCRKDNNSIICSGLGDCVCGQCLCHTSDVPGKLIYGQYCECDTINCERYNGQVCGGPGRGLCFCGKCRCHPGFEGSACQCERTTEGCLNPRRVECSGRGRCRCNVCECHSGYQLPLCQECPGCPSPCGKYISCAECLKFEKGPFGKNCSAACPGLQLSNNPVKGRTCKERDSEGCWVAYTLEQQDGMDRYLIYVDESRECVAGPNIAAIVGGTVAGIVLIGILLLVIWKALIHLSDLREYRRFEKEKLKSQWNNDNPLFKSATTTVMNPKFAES
CYP2C9 act: activators of human CYP2C9 | P11712 | hit rate 1.4% among 96,000 | activation factor at 5 µM | recombinant CYP2C9, luciferin-H conversion, luminescence; hits give high values; factor 1 = untreated enzyme, 0 = blocked;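 active = activation factor of 2 or more for CYP2C9 at a 5 µM dose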
CYP2C19 act: cytochrome P450 2C19 (human) activation | P33261 | recombinant CYP2C19, luciferin-H EGE luminescence; hits give high values; 0 = fully inhibited enzyme, 1 = untreated enzyme | activation factor at 5 µM | 96,000 tested, under 10 active;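 active = activation factor of at least 2 at 5 µM in the primary screen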
CD11b adhes inh: CD11b/CD18-fibrinogen binding inhibition | inhibition, % at 10 µM | K562 CD11b/CD18 adhesion to fibrinogen, ATPlite luminescence; Mn2+ added to activate the integrin | P05107+P11215 | hit rate 0.54% among 93,000 | AID 1497;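 active = primary inhibition of 50% or more at 10 µM, then 40% or more on retest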
CYP2C19 inh: inhibitors of human CYP2C19. P33261. CYP2C19 Supersomes, luciferin-H EGE luminescence, 30 min. inhibition, % at 5 µM. hit rate 21% among 96,000;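 active = CYP2C19 inhibition above a set limit at 5 µM in the primary screen, cut at about 50% in these data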
Large screens that a line does not name were inactive. Shown are actives, neighbours in structure and some others; about 28% of the full set was active somewhere.

NC(=O)Cn1c(=O)n(CCCC(=O)NC2CCN(Cc3ccccc3)CC2)c(=O)c2ccccc21	none
C=CCn1c(SCC(=O)/C(C#N)=C(\C)N)nnc1C1CCCCC1	CYP2C19 inh 78.0
CCC(c1nnc(SCc2nc3ccccc3s2)n1Cc1ccccc1)N(C)C (stereo not drawn)	CYP2C9 inh 74, CYP2C19 inh 81
O=C(Nc1ccc2c(c1)oc1ccccc12)c1ccncc1	CYP2C9 inh 97, CYP2C19 inh 82
O=C(CCN1C(=O)COc2ccccc21)N1CCCCC1	none
COC(=O)c1ccc(-n2nnnc2SCc2nn[nH]n2)cc1	none (no result: CD11b adhes enh, CD11b adhes inh)
CS(=O)(=O)N(Cc1ccccc1)c1ccc(C(=O)N2CCN(c3cccc(Cl)c3)CC2)cc1	CYP2C9 inh 98.1, CYP2C19 inh 91.6
COc1ccc(-c2c(C)oc3c(CN4CCN(CCO)CC4)c(O)ccc3c2=O)cc1OC	none
N#CC1=C(N)Oc2cc(O)ccc2C1c1ccccc1 (stereo not drawn)	CYP2C9 inh 77, CYP2C19 inh 65
Cc1ccc(OCCCn2c(CO)nc3ccccc32)cc1	CYP2C9 inh 53.3, CYP2C19 inh 95.2
CC1(C)CC(=O)c2sc(NC(=O)c3ccc4ncsc4c3)nc2C1	none
CC(=O)c1nn(-c2cccc(Cl)c2)cc1C(=O)c1ccco1	none (no result: CD11b adhes enh, CD11b adhes inh)
C/C(=N\NC(=O)c1cccc(Br)c1)c1cccc(NC(=O)c2ccc(C)o2)c1	none
Cc1cc(C)cc(N(CC(=O)NCc2ccc3c(c2)OCO3)C(=O)CCC(=O)Nc2ccccn2)c1	CYP2C19 inh 57.7
CCNC(=S)NCCN1CCCCC1	none
Cc1cc(C)c2c(N=CN(C)C)c(C(=O)N3CCN(c4ncccn4)CC3)sc2n1	CYP2C9 inh 68.6
O=C(CSc1nnc(CNC(=O)c2ccco2)o1)NC1CCCC1	none
O=C(O)C(Cc1ccccc1)N1C(=O)/C(=C/c2cccc3ccccc23)SC1=S (stereo not drawn)	CYP2C9 inh 72, CD11b adhes inh 91
O=C(Cc1cccs1)Nc1nc2c(ccc3ccccc32)s1	CYP2C9 inh 64
CCOc1ccc(N(CC(=O)Nc2cccc(Cl)c2)S(=O)(=O)c2c(C)noc2C)cc1	none
O=C(Cc1ccccc1)NCCc1cn2ccsc2n1	none
O=C(O)CC/C(=N\Nc1ccc(S(=O)(=O)N2CCCC2)cc1[N+](=O)[O-])c1cccs1	CYP2C9 inh 98.7
CCCCCn1c(N2CCN(c3cccc(Cl)c3)CC2)nc2c1c(=O)[nH]c(=O)n2C	CYP2C9 inh 96, CYP2C19 inh 82
O=C(Oc1ccc(-c2cnc3ccccc3n2)cc1)c1cccc([N+](=O)[O-])c1	CYP2C19 inh 67
O=C(Nc1ccccc1)c1ccc(NCCc2ccccc2)c([N+](=O)[O-])c1	none (no result: CYP2C9 inh, CYP2C9 act, CYP2C19 act, CYP2C19 inh)
CCOC(=O)CSc1nnc(-c2ccc(OC)cc2)n1CC	none
N#CCc1ccc(NS(=O)(=O)c2ccc(C3CCCCC3)cc2)cc1	none (no result: CYP2C9 inh, CYP2C9 act, CYP2C19 act, CYP2C19 inh)
COc1cc2cc(C)c(SCC(=O)N3CCOCC3)nc2cc1OC	none
CSC1=NCCN1C(=O)c1cccc(C(F)(F)F)c1	none
CCOC(=O)Cc1csc(/C(=N/O)C(N)=O)n1	none
O=C(Cn1c(=O)n(-c2ccccc2)c(=O)n1CC(=O)N1CCCCC1)N1CCCCC1	none
COc1ccc(CCNC(=O)CSc2nc(N)c3c(C)c(C)oc3n2)cc1OC	CYP2C19 inh 62.4
CS(=O)(=O)N(CC(=O)N1CCc2ccccc2C1)Cc1ccccc1	CYP2C9 inh 80, CYP2C19 inh 86
O=C(O)c1[nH]c2ccc(Cl)cc2c1CC(=O)N1CCN(c2ccccc2)CC1	none
CC(C)(C)n1nnnc1CN1C2CCC1CC(NC(=O)Nc1ccccc1)C2 (stereo not drawn)	CYP2C9 inh 53.3
COCC(C)NC(C(=O)Nc1ccc(Cl)c([N+](=O)[O-])c1)c1ccccc1 (stereo not drawn)	none (no result: CYP2C9 inh, CYP2C9 act, CYP2C19 act, CYP2C19 inh)
CCN=C(NCC)SC1CC(=O)N(c2cccc(OCC)c2)C1=O (stereo not drawn)	CYP2C9 act 2.1, CYP2C19 inh 76
COC(=O)c1cc(Br)c(=O)n(Cc2ccc(C(=O)O)cc2)c1	none
Cc1ccc(C(=O)Cn2c(N3CCOCC3)nc3c2c(=O)n(C)c(=O)n3C)cc1	CYP2C9 inh 54
O=C(c1ccccc1F)N(NC(=O)C(O)(c1ccccc1)c1ccccc1)c1ccccc1	none (no result: CYP2C9 inh, CYP2C9 act, CYP2C19 act, CYP2C19 inh)
Cc1ccc(C(C)C)c(OCCN2C(=O)NC(C)(C)C2=O)c1	CYP2C19 inh 77.0
N#Cc1nc(Cc2ccccc2)oc1NCc1ccccc1Cl	CYP2C9 inh 55.8, CYP2C19 inh 62.7
CCN(CC)CCCN1C(=O)C(=O)/C(=C(/O)c2ccc(OC)c(Cl)c2)C1c1ccco1 (stereo not drawn)	none
COC(=O)c1cccc(NC(=O)C(C)N2C(=O)c3ccccc3C2=O)c1 (stereo not drawn)	CYP2C9 inh 98
COc1cc2[nH]c(=S)n(NC(=O)CC(C)C)c(=O)c2cc1OC	none
O=C(Nc1ccccc1)c1nnn(Cc2ccccc2)c1NC(=O)C(F)(F)F	CYP2C9 inh 86, CYP2C19 inh 57
CCN(c1cccc(C(F)(F)F)c1)S(=O)(=O)c1ccc2c(c1)CCN2C(=O)C1CC1	none
Nc1cc(-c2cccc([N+](=O)[O-])c2)[nH]n1	none (no result: CYP2C9 inh, CYP2C9 act, CYP2C19 act, CYP2C19 inh)
COc1cc(C2C(C#N)=C(N)OC3=C2C(=O)CC(C)(C)C3)ccc1OC(=O)N1CCOCC1 (stereo not drawn)	CYP2C9 inh 54
Cc1cc2cc(CNC(=O)c3ccc4c(c3)OCO4)ccc2[nH]1	none
CCOC(=O)Nc1nc2ccccc2s1	none
CC1CCN(C(=S)NCCc2ccccc2)CC1	CYP2C19 inh 73.1
COc1ccccc1NC(=O)c1ccc(NC(=O)COC(=O)C2CCCCC2)cc1	none (no result: CYP2C9 inh, CYP2C9 act, CYP2C19 act, CYP2C19 inh)
O=C(O)C1CCCCC1C(=O)Nc1ccccc1Cl (stereo not drawn)	CYP2C19 inh 63.8 (no result: CD11b adhes enh, CD11b adhes inh)
Cc1ccc(S(=O)(=O)N2CCCC2C(=O)Nc2cc(C)on2)cc1 (stereo not drawn)	none
O=C(NC12CC3CC(CC(C3)C1)C2)N1CCC(n2nnc3ccccc32)CC1	CYP2C19 inh 78.3
CC(=O)NC(C)C(=O)OCC(=O)Nc1ccc(Br)cc1 (stereo not drawn)	CYP2C19 inh 53.8
CCOC(=O)N1CCC(c2cc(=O)n3[nH]cc(C(=O)OC)c3n2)CC1	CYP2C9 inh 61.7
CCOC(=O)/C(C#N)=C/c1cc(C)n(-c2ccccc2)c1C	CYP2C9 inh 53.8, CYP2C19 inh 52.4
CCC1CCCCN1S(=O)(=O)c1ccc(S(=O)(=O)N(Cc2cccs2)C2CC2)cc1 (stereo not drawn)	CYP2C9 inh 71, CYP2C19 inh 69
Cc1ccc(-c2nc3cc(N)ccc3o2)cc1	none
CCN(CC)c1cc(Oc2ccccc2)ncn1	CYP2C19 inh 80.0
COc1ccccc1N1CCN(C(=O)Cn2nnc(-c3ccncc3)n2)CC1	none
CCn1c(O)c(N=NC(=O)CNC(=O)c2ccco2)c2ccccc21	none (no result: CYP2C9 inh, CYP2C9 act, CYP2C19 act, CYP2C19 inh)
CCC(c1nnnn1C(C)C)N1CCN(C2CCCC2)CC1 (stereo not drawn)	none
CC(C)C(c1nnnn1C1CCCC1)N1CCCCC1 (stereo not drawn)	none
